HT1080 IDH1KD tx: HT-1080 IDH1 knockdown cell toxicity (counter line) | HT-1080 IDH1 knockdown viability, ATP luminescence, 48 h | Potency, µM (doses to about 46.1 µM), inactives show at the highest dose activity, negative = toxicity, actives largely listed as cytotoxic | actives 2% (n = 360,000) | AID 686971;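 also: 0% = DMSO wells and -100% = cell-free medium wells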
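Knockdown cells (IDH1KD HT-1080) received compounds 2 h after plating at 750 cells/well and were kept 48 h at 37 °C in 5% FBS RPMI. A CellTiter-Glo luminescence read gave % activity for curve fitting.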
SW480 rereplic: induces DNA re-replication in SW480 colon adenocarcinoma cells; SW480 DNA re-replication, Hoechst DNA content imaging, 48 h; Potency, µM (doses to about 46.1 µM), without a hit: at the top dose re-replication activation, hits mostly activators; actives 1.8% (n = 340,000); AID 624297; also: % of control where 0% means no effect; nearly all actives have a fitted effect of over 55% in size
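Image-based read-out: total Hoechst fluorescence of nuclei (405 nm excitation, 500-530 nm emission), with hits raising the fraction of high-intensity nuclei. SW480 colon cells incubated 48 hr with compounds at 37 C.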
KB-V1 cytotox: KB-V1 MDR subline cytotoxicity; Potency, µM (doses to about 46.1 µM), most hits filed as cytotoxic; AID 1347076; KB-V1 MDR cells viability, CellTiter-Glo, 72 h; actives 3.4% (n = 400,000); also: % is scaled to controls: 0 for no effect and ±100 for the full control effect; nearly all actives have a fitted effect of over 60% in size
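Cells of the MDR subline KB-V1 are plated, dosed with compound at multiple concentrations, and incubated 72 h at 37 degrees C; CellTiter-Glo is then added and luminescence read after 10 min.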
KB-3-1 cytotox: kills parental KB-3-1 adenocarcinoma cells. actives 1.4% (n = 400,000). AID 1347075. KB-3-1 viability, CellTiter-Glo ATP luminescence, 72 h. Potency, µM (top dose mostly 46.1 µM), actives largely listed as cytotoxic; also: % is scaled to controls: 0 for no effect and ±100 for the full control effect; nearly all actives have a fitted effect of over 60% in size
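KB-3-1 cells, DMEM (no phenol red) + 10% FBS; compound by pin transfer, 72 h, 37 °C. Readout: CellTiter-Glo luminescence after 10 min. Data normalized, curve-fitted.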
HT1080-NT tox: kills 2HG-producing HT-1080-NT fibrosarcoma cells. HT-1080-NT fibrosarcoma viability, CellTiter-Glo ATP luminescence, 48 h. Potency, µM (titrated, usually from 46.1 µM), without a hit: at the highest dose activity, negative = less viability, most hits filed as cytotoxic. actives 1.6% (n = 360,000). AID 686970;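 also: NT is the 2HG producing partner of a matched IDH1 knockdown line; 0% = DMSO-treated cells and -100% = media-only wells without cells; nearly all actives have a fitted effect of over 55% in size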
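Viability by CellTiter-Glo luminescence after 48 h compound exposure at 37C of HT-1080-NT cells (750/well, RPMI, 5% FBS). % activity scaled between DMSO wells and medium-only wells, then curve-fitted and categorized by curve class.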
MCF10A rerep: induces DNA re-replication in MCF 10a normal breast cells; actives 2.9% (n = 350,000); MCF 10A DNA re-replication, Hoechst nuclear intensity, 48 h; Potency, µM (series often up to 46.1 µM), for inactives: at the top dose activity, positive = re-replication, most hits filed as activators; also: % of control where 0% means no effect; nearly all actives have a fitted effect of over 50% in size
An asterisk follows results filed as active; [ ] = dose if it differs, or a comment. Hits are enriched below; roughly 7.9% of the tested compounds scored in any of these assays. Calls follow the shape of the dose curve; as a rule, active = well fitted curve in the direction sought with a large enough effect; inconclusive = small, poorly fitted or top-dose-only effect, or another doubt; inactive = no such curve, though single readings can be large; an effect the other way counts as inactive or inconclusive. Potency is read from the fitted curve at half-maximal effect.

What do the screens show for `OCCN1CCN(CCCN2c3ccccc3C=Cc3ccccc32)CC1`?
SW480 rereplic: inconclusive; MCF10A rerep: 10.8%

What do the screens show for `N#Cc1nc(-c2ccco2)oc1N1CCN(c2ccccc2)CC1`?
HT1080 IDH1KD tx: 1.3%; SW480 rereplic: 0.3%; KB-V1 cytotox: inactive; KB-3-1 cytotox: inactive; HT1080-NT tox: 4.8%; MCF10A rerep: 25.3%

Results for CCn1c2ccccc2c2cc(CNCc3ccc(OC)cc3OC)ccc21 ?
HT1080 IDH1KD tx: inconclusive; SW480 rereplic: inconclusive; KB-V1 cytotox: inactive; KB-3-1 cytotox: inactive; HT1080-NT tox: -16.0%; MCF10A rerep: 7.31µM*

Results for c1ccc(Nc2nc(Nc3ccccc3)nc(-n3cccn3)n2)cc1 ?
KB-V1 cytotox: inactive; KB-3-1 cytotox: inconclusive

Results for O=C1C(N2CCOCC2)=Cc2cccc3cccc1c23 ?
HT1080 IDH1KD tx: 0.3%; KB-V1 cytotox: 16.4µM*; KB-3-1 cytotox: inactive; HT1080-NT tox: 9.9%

What do the screens show for `CCN(Cc1ccccc1)C(=O)c1ccc(CNS(=O)(=O)c2ccc(C)cc2)cc1`?
HT1080 IDH1KD tx: -8.5%; SW480 rereplic: 82.0%; KB-V1 cytotox: 18.4µM*; KB-3-1 cytotox: inactive; HT1080-NT tox: -1.3%; MCF10A rerep: 20.6µM*

Results for O=C(N/N=C/c1ccc(Cl)cc1Cl)c1n[nH]c2c1CCCC2 ?
HT1080 IDH1KD tx: 6.51µM*; SW480 rereplic: inconclusive; KB-V1 cytotox: inconclusive; KB-3-1 cytotox: 5.17µM*; HT1080-NT tox: 8.2µM*; MCF10A rerep: inconclusive

What do the screens show for `OC(c1ccccn1)(c1ccccn1)c1ccccn1`?
HT1080 IDH1KD tx: inconclusive; SW480 rereplic: inconclusive; KB-V1 cytotox: 10.3µM*; KB-3-1 cytotox: inactive; HT1080-NT tox: inconclusive; MCF10A rerep: inconclusive

Results for COc1ccc2cc1Oc1ccc(cc1)C[C@H]1c3c(cc4c(c3Oc3cc5c(cc3OC)CCN(C)[C@@H]5C2)OCO4)CCN1C ?
HT1080 IDH1KD tx: 20.6µM*; SW480 rereplic: inconclusive; KB-V1 cytotox: inconclusive; KB-3-1 cytotox: inconclusive; HT1080-NT tox: 16.4µM*; MCF10A rerep: inconclusive

Results for O=C(CN1CCC(n2nnc3cc(F)ccc32)CC1)NC1CCCCC1 ?
HT1080 IDH1KD tx: 3.1%; SW480 rereplic: 0.3%; KB-V1 cytotox: 20.6µM*; KB-3-1 cytotox: inactive; HT1080-NT tox: 1.0%; MCF10A rerep: 16.2%

Results for CCOCC(=O)Nc1c(C(=O)Nc2ccccc2OC)oc2ccccc12 ?
HT1080 IDH1KD tx: -0.9%; SW480 rereplic: -4.7%; KB-V1 cytotox: 1.84µM*; KB-3-1 cytotox: inactive; HT1080-NT tox: 2.3%; MCF10A rerep: -0.9%

Results for O=C(CN1CCN(S(=O)(=O)c2ccc(F)cc2)CC1)Nc1ccc(F)cc1F ?
HT1080 IDH1KD tx: 9.0%; SW480 rereplic: -8.9%; KB-V1 cytotox: inactive; KB-3-1 cytotox: inactive; HT1080-NT tox: 9.5%; MCF10A rerep: 13.1%

How did COc1ccc(-c2cccc(NS(=O)(=O)c3cccc([N+](=O)[O-])c3)c2)nn1 do in these assays?
HT1080 IDH1KD tx: -4.9%; SW480 rereplic: inconclusive; KB-V1 cytotox: inactive; KB-3-1 cytotox: inactive; HT1080-NT tox: -7.2%; MCF10A rerep: -17.4%

Results for C=CCOC(=O)C1=C(C)NC(SCC)=C(C#N)C1c1ccc(Cl)cc1 (stereo not given) ?
HT1080 IDH1KD tx: 8.2µM*; SW480 rereplic: inconclusive; KB-V1 cytotox: 23.1µM*; KB-3-1 cytotox: inconclusive; HT1080-NT tox: 9.2µM*; MCF10A rerep: 23.1µM*

What do the screens show for `Cc1ccccc1NC(=O)c1cc(C(=O)c2cc(Cl)ccc2O)cn(-c2ccccc2C)c1=O`?
HT1080 IDH1KD tx: inconclusive; KB-V1 cytotox: 9.2µM*; KB-3-1 cytotox: inactive; HT1080-NT tox: inconclusive; MCF10A rerep: 22.9%

How did O=C(NCCN1C(=O)S/C(=C\c2ccc(Cl)c([N+](=O)[O-])c2)C1=O)C1=COCCO1 do in these assays?
HT1080 IDH1KD tx: inconclusive; SW480 rereplic: -643.7%; KB-V1 cytotox: inactive; KB-3-1 cytotox: inconclusive; HT1080-NT tox: 14.6µM*; MCF10A rerep: 3.66µM*

How did Cn1c(=O)c(C(=O)NCC2CCCO2)c(O)c2ccccc21 (stereo not given) do in these assays?
HT1080 IDH1KD tx: -22.7%; SW480 rereplic: 0.0%; KB-V1 cytotox: inactive; KB-3-1 cytotox: inactive; HT1080-NT tox: -19.1%; MCF10A rerep: -21.0%

How did Cc1ccc(-n2[nH]c(C)c(/C=N/Nc3ccc([N+](=O)[O-])cc3[N+](=O)[O-])c2=O)cc1C do in these assays?
HT1080 IDH1KD tx: 20.6µM*; SW480 rereplic: 1.6%; KB-V1 cytotox: 13µM*; KB-3-1 cytotox: inconclusive; HT1080-NT tox: inconclusive; MCF10A rerep: 14.6µM*

Results for Cc1ccc(C(=O)C2CCN(C(=S)NCCCOC(C)C)CC2)cc1 ?
HT1080 IDH1KD tx: -8.9%; SW480 rereplic: 14.6µM*; KB-V1 cytotox: inactive; KB-3-1 cytotox: inactive; HT1080-NT tox: -9.5%; MCF10A rerep: 20.6%

Results for CCOC(=O)c1c(C)[nH]c(C)c1S(=O)(=O)N(C)CC(=O)Nc1ccc(C)cc1Br ?
KB-V1 cytotox: inactive; KB-3-1 cytotox: inactive

What do the screens show for `CC(=O)N(CCC(Cc1ccccc1)c1ccc2c(c1)OCO2)Cc1ccccc1F` (stereo not given)?
HT1080 IDH1KD tx: -0.1%; SW480 rereplic: -0.5%; KB-V1 cytotox: inactive; KB-3-1 cytotox: inactive; HT1080-NT tox: -3.0%; MCF10A rerep: inconclusive

How did Cn1ccsc1=NC(=O)c1ccc([N+](=O)[O-])o1 do in these assays?
HT1080 IDH1KD tx: -21.4%; SW480 rereplic: 9.2µM*; KB-V1 cytotox: inconclusive; KB-3-1 cytotox: inconclusive; HT1080-NT tox: -19.2%; MCF10A rerep: 7.31µM*

What do the screens show for `CCCNC(=O)C[C@@H]1C[C@H]2c3cc(NC(=O)c4ccc5c(c4)OCO5)ccc3O[C@H]2[C@@H](CO)O1`?
HT1080 IDH1KD tx: 7.0%; KB-V1 cytotox: inactive; KB-3-1 cytotox: inactive; HT1080-NT tox: 8.0%
